Compounds without any hit were thinned out: in the full panel of roughly 83,000, 20% have a hit.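 How to read the values: 0–100, growth inhibition (40 = 60% inhibited); 0, no net growth; -100 to 0, cell death (-40 = 40% of starting cells died; -100 = all dead).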 Values without a mark were called inactive. Active and inactive are the calls of the source. How the source made its calls: active means growth percent below 10; inactive means the rest.

Among the test systems are K-562 leukemia; MALME-3M melanoma; MDA-MB-231 breast; RXF 393 renal; SF-268 CNS; SF-295 CNS; SF-539 CNS; UACC-257 melanoma; M14 melanoma; HCT-15 colon; HT29 colon; SNB-75 CNS; SNB-19 CNS; U251 CNS; PC-3 prostate; SK-MEL-5 melanoma; UACC-62 melanoma; SK-MEL-28 melanoma; SK-MEL-2 melanoma; LOX IMVI melanoma.
Test in all cases: NCI-60 one-dose screen, 48 h (100 = growth as untreated, 0 = no growth, -100 = all killed)
Holding throughout (conditions): 10 µM unless noted

As to `CC(O)C(NC(=O)C1CCCN1C(=O)CNC(=O)C1CC(=O)NCC(=O)NC(Cc2c[nH]c3ccccc23)C(=O)NC(Cc2ccc(O)cc2)C(=O)NCC(=O)NC(CO)C(=O)NC(CCC(N)=O)C(=O)NC(Cc2c[nH]c3ccccc23)C(=O)N1)C(=O)NCC(=O)NC(CCC(N)=O)C(=O)NC(CCCNC(=N)N)C(=O)NC(CC(=O)O)C(=O)O` (stereo not given), the growth in the test with K-562 leukemia was 94.9%; with MALME-3M melanoma it was 95.5%; in the test with MDA-MB-231 breast, 98.6%; in the test with RXF 393 renal it was 116%; in the test with SF-268 CNS, 103%; in the test with SF-295 CNS it was 102%. For the same molecule, the growth with SF-539 CNS is 96%; in the test with UACC-257 melanoma, 102%; with M14 melanoma, 91.1%; in the test on HCT-15 colon it was 99.5%; with HT29 colon, 106%; in the test with SNB-75 CNS, 92.4%. Also, the growth in the test with SNB-19 CNS is 96.6%; in the test on U251 CNS it was 106%; with PC-3 prostate, 76.7%; in the test with SK-MEL-5 melanoma, 101%; with UACC-62 melanoma, 94.9%; with SK-MEL-28 melanoma, 99.6%. In addition, in the test with SK-MEL-2 melanoma, the growth was 116%.

With `C#Cc1nc(C2=C(C)C(OC(C)=O)/C(=N/OC(C)=O)C2)cs1` (stereo not given), the growth in the test on K-562 leukemia is 15.4%; with MALME-3M melanoma, -46.5% (active); with MDA-MB-231 breast, -69.9% (active); in the test with RXF 393 renal it was -19.5% (active); with SF-268 CNS, -42.6% (active); in the test with SF-295 CNS, -89.8% (active). The growth in the test on SF-539 CNS was -90.9% (active); in the test with UACC-257 melanoma, 85.5%; with M14 melanoma, 69.2%; with HCT-15 colon, -11.2% (active); in the test on HT29 colon, -14.1% (active); with SNB-75 CNS, -89% (active). For the same molecule, the growth in the test on SNB-19 CNS is 78.4%; with U251 CNS it was -13.9% (active); in the test on PC-3 prostate, -11.1% (active); in the test with SK-MEL-5 melanoma, 89.7%; with UACC-62 melanoma it was 11.3%; in the test on SK-MEL-28 melanoma, 101%.

Take `N#Cc1nc(-c2ccccc2)oc1S(=O)(=O)N1CCN(CCc2ccccn2)CC1`: the growth was 6.82% (active) in the test with K-562 leukemia; -66.9% (active) in the test with MALME-3M melanoma; 38.9% in the test with MDA-MB-231 breast; -54.7% (active) in the test on RXF 393 renal; 109% in the test on SF-268 CNS; 99.2% in the test with SF-295 CNS. Moreover, the growth was 68.7% in the test with SF-539 CNS; 77% in the test on UACC-257 melanoma; 15.2% in the test on M14 melanoma; -27.2% (active) with HCT-15 colon; -5.82% (active) in the test on HT29 colon; 87.2% with SNB-75 CNS. Besides, the growth in the test with SNB-19 CNS is 97.7%; in the test on U251 CNS, 88%; with PC-3 prostate, 86%; in the test on SK-MEL-5 melanoma, 97.6%; in the test with UACC-62 melanoma, 83.6%; in the test on LOX IMVI melanoma, -79.2% (active). Further, the growth in the test on SK-MEL-28 melanoma was 43.6%; in the test on SK-MEL-2 melanoma, 108%.

Consider `O=C(N/N=C/c1cccs1)c1[nH]c2ccc(Br)cc2c1-c1ccccc1`, for which the growth was 4.72% (active) in the test with K-562 leukemia; 58.2% in the test on MALME-3M melanoma; 5.46% (active) in the test on MDA-MB-231 breast; 62.8% in the test on RXF 393 renal; 35.3% in the test on SF-268 CNS; 15.9% in the test with SF-295 CNS. For the same molecule, the growth was 2.22% (active) with SF-539 CNS; 61.2% in the test with UACC-257 melanoma; 1.81% (active) in the test on M14 melanoma; 9.74% (active) with HCT-15 colon; -23.3% (active) with HT29 colon; 31.4% with SNB-75 CNS. Besides, the growth in the test on SNB-19 CNS is 32.3%; in the test with U251 CNS, 19.1%; in the test on PC-3 prostate it was 26.1%; in the test with SK-MEL-5 melanoma, -36.7% (active); with UACC-62 melanoma, 43%; with SK-MEL-28 melanoma it was 60.7%.

With `Cc1cc(C(NC(=O)CCCCCNc2cccc3c2C(=O)N(C2CCC(=O)NC2=O)C3=O)c2cccnc2)c(O)c2ncccc12` (stereo not given), the growth in the test on K-562 leukemia is 17.8%; in the test on MALME-3M melanoma it was -14.3% (active); in the test on MDA-MB-231 breast, -11.5% (active); with RXF 393 renal, 17.2%; in the test with SF-268 CNS it was 23.6%; in the test with SF-295 CNS, 6.66% (active). The growth with SF-539 CNS is 21.5%; in the test on UACC-257 melanoma, 26.2%; with M14 melanoma it was -5.27% (active); with HCT-15 colon, 19%; in the test with HT29 colon it was 20.5%; in the test on SNB-75 CNS, 8.96% (active). The growth with SNB-19 CNS is 21.7%; in the test on U251 CNS, 30.7%; in the test on PC-3 prostate it was 6.73% (active); with SK-MEL-5 melanoma, -58.7% (active); in the test on UACC-62 melanoma it was 18.5%; with SK-MEL-28 melanoma, 25.2%.

Consider `COC(=O)C1CN(S(=O)(=O)/N=C2\NC(=O)NC2=C(Cl)Cl)C1`, for which the growth was 101% with K-562 leukemia; 104% with MALME-3M melanoma; 106% in the test with MDA-MB-231 breast; 123% in the test with RXF 393 renal; 103% in the test with SF-268 CNS; 104% in the test with SF-295 CNS. Also, the growth in the test on SF-539 CNS was 101%; in the test with UACC-257 melanoma, 101%; with M14 melanoma, 101%; in the test on HCT-15 colon it was 107%; with HT29 colon it was 111%; with SNB-75 CNS, 113%. For the same molecule, the growth in the test with SNB-19 CNS is 100%; with U251 CNS, 105%; in the test on PC-3 prostate, 99.3%; with SK-MEL-5 melanoma, 100%; in the test with UACC-62 melanoma, 95.7%; in the test on SK-MEL-28 melanoma, 112%. The growth in the test on SK-MEL-2 melanoma is 108%.

For `COc1cc(/C=C/C(=O)c2ccccc2)ccc1Oc1nc(NCCO)nc(N2CCOCC2)n1`, the growth is 22.9% with K-562 leukemia; 93.7% in the test on MALME-3M melanoma; 97.1% with MDA-MB-231 breast; 105% in the test with RXF 393 renal; 103% in the test with SF-268 CNS; 99.7% in the test with SF-295 CNS. For the same molecule, the growth was 94.2% in the test with SF-539 CNS; 95.4% in the test on UACC-257 melanoma; 99.3% in the test on M14 melanoma; 90.9% in the test with HCT-15 colon; 105% in the test with HT29 colon; 99.8% in the test with SNB-75 CNS. The growth is 97.8% in the test on SNB-19 CNS; 88.4% in the test on U251 CNS; 84.9% in the test on PC-3 prostate; 99.3% with SK-MEL-5 melanoma; 92.9% with UACC-62 melanoma; 107% in the test with SK-MEL-28 melanoma. Moreover, in the test on SK-MEL-2 melanoma, the growth is 103%.

Consider `CN(C)c1ccc(/C=C2\Cc3c(F)ccc(Br)c3C2=O)cc1`, for which the growth in the test with K-562 leukemia is 98.4%; with MALME-3M melanoma, 92.8%; in the test with MDA-MB-231 breast it was 90.8%; with RXF 393 renal, 108%; in the test on SF-268 CNS, 101%; in the test on SF-295 CNS it was 101%. The growth is 97.5% in the test on SF-539 CNS; 91.3% in the test with UACC-257 melanoma; 92.1% in the test with M14 melanoma; 96.9% in the test on HCT-15 colon; 104% with HT29 colon; 87.8% in the test with SNB-75 CNS. The growth is 93.1% with SNB-19 CNS; 91.6% with U251 CNS; 92% with PC-3 prostate; 96.4% with SK-MEL-5 melanoma; 83.3% with UACC-62 melanoma; 97.4% with SK-MEL-28 melanoma. Also, the growth in the test with SK-MEL-2 melanoma is 108%.

These data come from PubChem BioAssay (NCI).
